Source: PubChem BioAssay AID1159580 (chemical genetic matrix, 2015)
About 2,000 (36%) of roughly 5,500 compounds were called active. Not shown: some 18% with an inconclusive outcome. Cut-off read from the data, not from the text of the source: active = normalized growth mostly below about 0.91 (no sharp cut-off); inconclusive = no clear call, values can overlap the other calls; inactive = mostly above about 0.92. Some of the results follow.

Assay: chemical genetic growth profiling, strain panel (AID 1159580);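 note: tested at 20 µM; growth read once vehicle control cultures reached saturation at 30 °C; 1 = growth at the plate median or of vehicle wells; lower values mean less growth of the strain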
Conditions: growth OD

Measured: normalized growth

CC1(C)S[C@@H]2[C@H](NC(=O)C(C(=O)O)c3ccccc3)C(=O)N2[C@H]1C(=O)O (stereo partly drawn)
inactive: S. cerevisiae deletion strains, locus YJR075W, strain HOC1, stronger effect = lower value 0.987 | S. cerevisiae deletion strains, locus YKL009W, strain mrt4, stronger effect = lower value 0.971 | S. cerevisiae deletion strains, locus YKL068W, stronger effect = lower value 0.994 | S. cerevisiae deletion strains, locus YKL085W, strain MDH1 (second series), stronger effect = lower value 1 | S. cerevisiae deletion strains, locus YKL085W, strain MDH1, stronger effect = lower value 1 | S. cerevisiae deletion strains, locus YKL160W, strain elf1, stronger effect = lower value 1 | S. cerevisiae deletion strains, locus YKR001C, strain vps1, stronger effect = lower value 0.982 | S. cerevisiae deletion strains, locus YKR026C, strain gcn3, stronger effect = lower value 0.985 | S. cerevisiae deletion strains, locus YKR091W, strain srl3, stronger effect = lower value 0.975 | S. cerevisiae deletion strains, locus YLL001W, strain dnm1, stronger effect = lower value 0.932 | S. cerevisiae deletion strains, locus YLL026W, stronger effect = lower value 0.96 | S. cerevisiae deletion strains, locus YLL041C, strain sdh2, stronger effect = lower value 0.982 | S. cerevisiae deletion strains, locus YLR027C, strain aat2, stronger effect = lower value 0.976 | S. cerevisiae deletion strains, locus YLR039C, strain RIC1, stronger effect = lower value 0.989 | S. cerevisiae deletion strains, locus YLR058C, strain SHM2, stronger effect = lower value 0.989 | S. cerevisiae deletion strains, locus YLR102C, strain apc9, stronger effect = lower value 0.997 | S. cerevisiae deletion strains, locus YLR113W, strain HOG1, stronger effect = lower value 0.992 | S. cerevisiae deletion strains, locus YLR221C, strain rsa3, stronger effect = lower value 0.928 | S. cerevisiae deletion strains, locus YLR258W, strain gsy2, stronger effect = lower value 0.967 | S. cerevisiae deletion strains, locus YLR262C, strain YPT6 (second series), stronger effect = lower value 1 | S. cerevisiae deletion strains, locus YLR262C, strain YPT6, stronger effect = lower value 1 | S. cerevisiae deletion strains, locus YLR268W, strain sec22, stronger effect = lower value 0.987 | S. cerevisiae deletion strains, locus YLR320W, strain mms22, stronger effect = lower value 0.967 | S. cerevisiae deletion strains, locus YLR330W, strain CHS5, stronger effect = lower value 0.992 | S. cerevisiae deletion strains, locus YLR342W, strain FKS1 (second series), stronger effect = lower value 0.998 | S. cerevisiae deletion strains, locus YLR342W, strain FKS1, stronger effect = lower value 0.982 | S. cerevisiae deletion strains, locus YLR357W, strain rsc2, stronger effect = lower value 0.967 | S. cerevisiae deletion strains, locus YLR370C, strain arc18, stronger effect = lower value 0.926 | S. cerevisiae deletion strains, locus YLR371W, strain rom2, stronger effect = lower value 0.988 | S. cerevisiae deletion strains, locus YLR384C, strain iki3, stronger effect = lower value 0.969 | S. cerevisiae deletion strains, locus YLR418C, strain cdc73, stronger effect = lower value 0.984 | S. cerevisiae deletion strains, locus YML016C, strain PPZ1, stronger effect = lower value 0.99 | S. cerevisiae deletion strains, locus YML032C, strain rad52, stronger effect = lower value 0.981 | S. cerevisiae deletion strains, locus YML120C, strain ndi1, stronger effect = lower value 0.946 | S. cerevisiae deletion strains, locus YML124C, strain tub3, stronger effect = lower value 1 | S. cerevisiae deletion strains, locus YMR058W, strain fet3, stronger effect = lower value 0.971 | S. cerevisiae deletion strains, locus YMR078C, strain ctf18, stronger effect = lower value 0.985 | S. cerevisiae deletion strains, locus YMR125W, strain sto1, stronger effect = lower value 0.956 | S. cerevisiae deletion strains, locus YMR129W, stronger effect = lower value 1 | S. cerevisiae deletion strains, locus YMR205C, strain PFK2, stronger effect = lower value 0.98 | S. cerevisiae deletion strains, locus YMR223W, strain ubp8, stronger effect = lower value 0.987 | S. cerevisiae deletion strains, locus YMR231W, strain pep5, stronger effect = lower value 0.988 | S. cerevisiae deletion strains, locus YMR307W, strain GAS1, stronger effect = lower value 0.917 | S. cerevisiae deletion strains, locus YNL067W, strain RPL9B, stronger effect = lower value 1 | S. cerevisiae deletion strains, locus YNL071W, strain lat1, stronger effect = lower value 0.995 | S. cerevisiae deletion strains, locus YNL153C, strain GIM3, stronger effect = lower value 0.989 | S. cerevisiae deletion strains, locus YNL183C, strain NPR1, stronger effect = lower value 0.94 | S. cerevisiae deletion strains, locus YNL209W, strain ssb2, stronger effect = lower value 0.969 | S. cerevisiae deletion strains, locus YNL233W, strain BNI4, stronger effect = lower value 0.975 | S. cerevisiae deletion strains, locus YNL248C, strain rpa49, stronger effect = lower value 1.02 | S. cerevisiae deletion strains, locus YNL250W, strain rad50, stronger effect = lower value 0.975 | S. cerevisiae deletion strains, locus YNL271C, strain bni1, stronger effect = lower value 0.984 | S. cerevisiae deletion strains, locus YNL298W, strain CLA4, stronger effect = lower value 0.99 | S. cerevisiae deletion strains, locus YNL307C, strain MCK1, stronger effect = lower value 0.992 | S. cerevisiae deletion strains, locus YNL322C, strain KRE1 (second series), stronger effect = lower value 0.971 | S. cerevisiae deletion strains, locus YNL322C, strain KRE1, stronger effect = lower value 0.997 | S. cerevisiae deletion strains, locus YNR049C, strain mso1, stronger effect = lower value 0.962 | S. cerevisiae deletion strains, locus YNR052C, strain pop2, stronger effect = lower value 0.983 | S. cerevisiae deletion strains, locus YOL006C, strain TOP1, stronger effect = lower value 0.985 | S. cerevisiae deletion strains, locus YOL012C, strain htz1 1.06 | S. cerevisiae deletion strains, locus YOL147C, strain pex11, stronger effect = lower value 0.982 | S. cerevisiae deletion strains, locus YOR001W, strain rrp6, stronger effect = lower value 1 | S. cerevisiae deletion strains, locus YOR061W, strain CKA2, stronger effect = lower value 0.994 | S. cerevisiae deletion strains, locus YOR069W, strain VPS5, stronger effect = lower value 0.991 | S. cerevisiae deletion strains, locus YOR070C, strain gyp1, stronger effect = lower value 0.972 | S. cerevisiae deletion strains, locus YOR080W, strain dia2, stronger effect = lower value 0.972 | S. cerevisiae deletion strains, locus YOR083W, strain WHI5, stronger effect = lower value 0.994 | S. cerevisiae deletion strains, locus YOR106W, strain vam3, stronger effect = lower value 0.993 | S. cerevisiae deletion strains, locus YOR136W, strain idh2, stronger effect = lower value 0.98 | S. cerevisiae deletion strains, locus YOR144C, strain elg1, stronger effect = lower value 0.983 | S. cerevisiae deletion strains, locus YOR184W, strain ser1, stronger effect = lower value 0.978 | S. cerevisiae deletion strains, locus YOR231W, strain MKK1, stronger effect = lower value 1.04 | S. cerevisiae deletion strains, locus YOR265W, strain rbl2, stronger effect = lower value 0.964 | S. cerevisiae deletion strains, locus YOR270C, strain vph1, stronger effect = lower value 0.978 | S. cerevisiae deletion strains, locus YOR290C, strain snf2, stronger effect = lower value 0.961 | S. cerevisiae deletion strains, locus YOR316C, strain cot1, stronger effect = lower value 0.981 | S. cerevisiae deletion strains, locus YPL051W, strain arl3, stronger effect = lower value 0.992 | S. cerevisiae deletion strains, locus YPL078C, strain atp4, stronger effect = lower value 1.01 | S. cerevisiae deletion strains, locus YPL106C, strain sse1, stronger effect = lower value 0.937 | S. cerevisiae deletion strains, locus YPL240C, strain hsp82, stronger effect = lower value 0.971 | S. cerevisiae deletion strains, locus YPL241C, strain CIN2, stronger effect = lower value 0.997 | S. cerevisiae deletion strains, locus YPL256C, strain CLN2, stronger effect = lower value 1.03 | S. cerevisiae deletion strains, locus YPR119W, strain clb2, stronger effect = lower value 0.991 | S. cerevisiae deletion strains, locus YPR141C, strain kar3, stronger effect = lower value 0.977 | S. cerevisiae deletion strains, locus YPR163C, strain tif3, stronger effect = lower value 0.989 | S. cerevisiae deletion strains, locus YPR167C, strain met16, stronger effect = lower value 0.99 | S. cerevisiae deletion strains, strain wtn01, stronger effect = lower value 0.984 | S. cerevisiae strains, strain wild type, stronger effect = lower value 0.999
